According to the supplement of paper PMC11417369:
The full ranking holds about 25,000 sequences; the median of “ln(normalized median fluorescence intensity)” is about 9.3, and the highest 2% start at about 10. The full list was thinned out, with the highest values kept by preference.

System: PF3D7_0420300 AP2 domain 1 (GST-tagged)
Assay: gcPBM binding intensity (ln(normalized median fluorescence intensity)); higher = stronger DNA binding
Summary of the method: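 Binding intensity is defined as the maximum Masliner-normalised natural-log median intensity across replicate spots for either probe orientation. It was measured on an Agilent 4 × 180k array of primer-extended double-stranded 36-bp intergenic genomic probes and negative controls, to which GST-tagged P. falciparum DNA-binding domains made in E. coli were applied for 1 h in 1× PBS with 1% milk, 0.2 mg/ml BSA, 0.5% salmon testes DNA and 0.03% Triton X-100. Detection was by Alexa488 anti-GST antibody and scanning at 488 nm.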

| Sequence | gcPBM binding intensity (ln) |
| --- | --- |
| GAGAAATTTATACATACACACATATAAATATTATAG [CACACA_site7819] | 9.6 |
| ATATGTTTATTAAATGCATGTCAAGACTTAAGATAT [TGCATGCA_site329] | 9.24 |
| TATAAGCTTTCAATGTGTACATATTATTTTATTATT [XGTACX_site3988] | 9.44 |
| TATAAATAAAGACACACACACACACCGTATAATTAC [CACACA_site7829] | 10.2 |
| AAAAATTAAAATATTATAGTTGAAACTTTTATAAAT [TGCATGCA_negctrl_site454] | 8.81 |
| TTTTACTTAAAACACACACACACAAAAAAAAAAAAA [CACACA_site947] | 9.96 |
| AAAAAAAAATATCACACACACATAAATATAAACCAA [CACACA_site2279] | 10.1 |
| CATATACATCCACATACACACATACACCCATACACA [CACACA_site5038] | 9.74 |
| TGTTGTAAATTAAAGACATGCACGTGAGAAAATATA [TGCATGCA_site285] | 9.51 |
| TATTTTATAATTTACCGTACATTAATTGTATTATTA [XGTACX_site5722] | 9.33 |
| TTTGAAGGAAGGGGGGGAGGGGCCATAACAAAGGAA [GTGCAC_negctrl_site408] | 10.4 |
| AAAATAAAAAGAAAAAGAAAAAAGGGGGGGTAGGGG [CACACA_negctrl_site1048] | 10.2 |
| ATATTCATGTTGATATGTACTTATTCTATATTGAAT [XGTACX_site8347] | 9.28 |
| TTGTTCTAATATATTGCACACGTAAAAATATAGGTA [CACACA_site8195] | 9.3 |
| ACCCATATAATATATACACACATATATATATATATA [CACACA_site4731] | 9.52 |
| GGAATAATATAAAACACACACATAAATATAAATATA [CACACA_site3376] | 9.9 |
| GATACCTATAGACACACACACATACCTATATACATA [CACACA_site7586] | 10.1 |
| TATAACATATGACACACACACATACATACACAAAAA [CACACA_site6935] | 10.2 |
| TAAAGTATTACAACCACACACACACCGATATATTAT [CACACA_site9382] | 9.99 |
| ATAAAAAAAAGAAAAACACACACATATATATATATA [CACACA_site8243] | 9.61 |
| AAAAAAAACGGACACACACACATTCAATATAAAACA [CACACA_site4189] | 10.2 |

| Sequence | gcPBM binding intensity (ln) |
| --- | --- |
| CAAAAATAAAAGAAATGTACAAAAAATAATAAAAAA [XGTACX_site6597] | 9.43 |
| CAAGCACACGGACACACACACACACGCGCACGCACA [CACACA_site6307] | 10.2 |
| TCGGGAGGGGGGAAGCGTACATATATAAAATTATTA [XGTACX_site4683] | 10.2 |
| AATAATAGAAGCACCCACCCACCACCACCCACACAT [CACACA_negctrl_site1033] | 11.1 |
| AATAGTAAAAGATATACACACACCAAAAAATAGAAT [CACACA_site2289] | 10.3 |
| CACACTAAAAGACACACACACACACGCATATAAATA [CACACA_site7874] | 10.2 |
| TTTAACAACTATTTCTGTACACATTTTTATATAATT [XGTACX_site4917] | 9.47 |
| TTTTACAAATATTACTGTACACATTTTCATATAATT [XGTACX_site17] | 9.49 |
| TACCAAAAGAAACACACACACAAAATATATAAATAT [CACACA_site1869] | 10.2 |
| TACCTATACAGACACACACACACACGCCCACAAAAA [CACACA_site6375] | 10.3 |
| TATAAATAGAGACACACACACATATAAATAAATATT [CACACA_site7854] | 10.1 |
| CCCATGTAATATTAAACACACACTCATATAACACAA [CACACA_site7906] | 9.71 |
| TACACAAGCAGACACACACACATATATATATATATA [CACACA_site1270] | 9.72 |
| TTGTTTCTCTTTAAAAGTACAAAAATGGTTACATAT [XGTACX_site3109] | 8.95 |
| TACATAATACATATAACACACACAATTATACATAAA [CACACA_site9060] | 10 |
| AACATTTTAAATTATACACACATTTTGAATATATAT [CACACA_site3470] | 9.54 |
| CCAAACAAAAAAAAAAGTACATAAAACACCTATTTG [XGTACX_site5645] | 9.46 |
| CACACGCACGAACACACACACATATAAATATAAATA [CACACA_site6299] | 9.92 |
| ATAATTAACAAATACACACACACACCCAGACAAAAA [CACACA_site4445] | 10.2 |
| TATAACTTTTTTATTACACACCTATGTAATATTATA [CACACA_site944] | 9.37 |
| AAAAATATAAACTGCACACACAAAAAAAAAAGAGAA [CACACA_site1367] | 10.1 |

| Sequence | gcPBM binding intensity (ln) |
| --- | --- |
| AGAAAGAAAATATATACACACAAAAAAAAATATATA [CACACA_site1412] | 9.93 |
| CGTGGGAGCGGACACACACACACACCCATATATATA [CACACA_site4340] | 10.1 |
| TAATATACTTAATACACACACGAATATTTATAAATA [CACACA_site6675] | 9.73 |
| TACAATGAAAAAATAACATGCAATTATATTTCTCTT [TGCATGCA_site833] | 9.17 |
| ATTACATTAATAAGAGTGCATTATATAAGTTTTATG | 9.2 |
| TACACTTTTTTTTGTACACACTAAAAAGATTAACAA [CACACA_site6037] | 9.07 |
| TTACATTATATACATACACACCCACCCACAAAAAAA [CACACA_site8187] | 10.1 |
| TATTAATACAGACACACACACACACCCAATAAAATA [CACACA_site243] | 10.1 |
| ATATAACAGAAACACACACACATATATATATATTAT [CACACA_site4140] | 10.2 |
| AATCACCAAATATGTACACACCTTAACATGTTTATA [CACACA_site5180] | 9.64 |
| ATTACATTTTTGTTTTGTACATATATTTTATAAACA [XGTACX_site494] | 9.34 |
| AGAAAGATGCAAGAAACATGCAAAAAAAAAATTTCT [TGCATGCA_site725] | 9.15 |
| CAAATAAATATTAAAAGTACACACAGATACACTAAT [XGTACX_site3749] | 9.88 |
| CATATATAAAAAAACACACACATATATATATATATA [CACACA_site1195] | 9.63 |
| TATTTTATTTCAAATCTTAATAATTGTAATTCTTCA [XGTACX_negctrl_site442] | 8.91 |
| ATAATTTATATTCAGAAACACACGAAAAAAAAAAAT [CACACA_site1296] | 9.64 |
| AATATGTCTTAAAAAAGTACATAAATTTTAACTTCA [XGTACX_site6670] | 8.84 |
| AAAGGAGGGAATTTTTCTAGGTGTGGAGTGCTACTC [XGTACX_negctrl_site63] | 9.44 |
| TATATACCTATATACACACACATATATAAATAAATA [CACACA_site7341] | 9.86 |
| CTTTTTAATAAATATACACACACAAAAAAAAAAAAA [CACACA_site9316] | 9.73 |
| ATATAATAAAATGACACACGCATATATATATATATA [CACACA_site2789] | 9.33 |
